Experimental data as given in PubChem BioAssay (NCI).
This is part of a sample that, as a whole, favours compounds with a hit. Of some 79,000 tested, about 15% had one in any assay. Active and inactive are the calls of the source. No stated cut-off is given here; in the data, active means growth inhibition above about 70%; inactive means the rest.

Key:
[1] = NCI Yeast Anticancer Drug Screen. Data for the mec2-1 strain (AID 157); conditions: S. cerevisiae mec2-1 strain, active compounds read high
Procedure, shortened: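 Cells of the genetically defined mec2-1 yeast strain are incubated with test compound. Inhibition of growth is calculated against vehicle-treated controls.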

[2] = NCI Yeast Anticancer Drug Screen. Data for the rad14 strain (AID 159);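 further: 0% = growth of vehicle-treated control cultures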; conditions: S. cerevisiae rad14 strain growth inhibition, active compounds read high
Procedure, shortened: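 Readout: yeast growth inhibition, referenced to vehicle-only cultures. Strain bears a defined alteration in DNA damage repair.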

[3] = NCI Yeast Anticancer Drug Screen. Data for the sgs1 mgt1 strain (AID 161);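 further: 0% = growth of cultures given vehicle only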; conditions: S. cerevisiae sgs1 mgt1 strain, active compounds read high
Procedure, shortened: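 Test agents were incubated with a DNA-repair-mutant yeast strain. Growth was then read and compared against vehicle-treated controls.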

[4] = NCI Yeast Anticancer Drug Screen. Data for the CLN2oe strain (AID 163);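 further: 0% = growth of vehicle-only control cultures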; conditions: S. cerevisiae CLN2oe strain, active compounds read high
Procedure, shortened: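 Strain altered in cell-cycle control, incubated with compound; growth compared to solvent-treated controls.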

[5] = NCI Yeast Anticancer Drug Screen. Data for the cln2 rad14 strain (AID 165);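 further: 0% = growth equal to vehicle treated cultures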; conditions: S. cerevisiae cln2 rad14 strain, active compounds read high
Procedure, shortened: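 The screen exposed genetically defined yeast (cln2 rad14) to test compounds and scored growth inhibition relative to vehicle-treated controls.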

[6] = NCI Yeast Anticancer Drug Screen. Data for the bub3 strain (AID 167); conditions: S. cerevisiae bub3 mutant strain, active compounds read high
Procedure, shortened: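 Part of a panel of yeast mutants defective in DNA damage repair or cell cycle regulation. Each strain is grown with compound, and inhibition is calculated relative to solvent-treated cultures.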

[7] = NCI Yeast Anticancer Drug Screen. Data for the wt2 strain (AID 169);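 further: 0% = growth of vehicle-treated yeast cultures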; conditions: S. cerevisiae wt2 strain growth inhibition, active compounds read high
Procedure, shortened: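 Steps: yeast strain treated with compound; growth recorded; inhibition calculated relative to cultures given vehicle alone.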

[8] = NCI Yeast Anticancer Drug Screen. Data for the mlh1 strain (AID 171);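 further: 0% = growth of vehicle-treated control cultures of the same strain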; conditions: S. cerevisiae mlh1 strain growth inhibition, active compounds read high
Procedure, shortened: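 Yeast screen: mutant strain plus compound, growth scored against vehicle control wells.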

[9] = NCI Yeast Anticancer Drug Screen. Data for the sgs1 strain (AID 173);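 further: 0% = growth of vehicle-only control cultures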; conditions: S. cerevisiae sgs1 mutant, active compounds read high
Procedure, shortened: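 Inhibition of yeast growth served as the measure. The mutant strain was treated with each compound, and growth was normalised to cultures receiving vehicle alone.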

[10] = NCI Yeast Anticancer Drug Screen. Data for the mlh1 rad18 strain (AID 175); conditions: S. cerevisiae mlh1 rad18 strain growth inhibition, active compounds read high
Procedure, shortened: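 Compound-treated yeast growth, normalised to vehicle controls. Strain bears defined DNA repair mutations.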

[11] = NCI Yeast Anticancer Drug Screen. Data for the rad18 strain (AID 177); conditions: S. cerevisiae rad18 mutant growth inhibition, active compounds read high
Procedure, shortened: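 Inhibition values reflect reduced yeast growth compared with vehicle-treated controls, using a strain engineered with a DNA damage repair defect.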

[12] = NCI Yeast Anticancer Drug Screen. Data for the rad52 strain (AID 147);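 further: 0% = growth of vehicle-treated control cultures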; conditions: S. cerevisiae rad52 mutant growth inhibition, active compounds read high
Procedure, shortened: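 Genetically altered yeast (DNA damage repair defect) treated with compound; inhibition calculated relative to vehicle.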

[13] = NCI Yeast Anticancer Drug Screen. Data for the wt1 strain (AID 149);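 further: 0% = growth of vehicle-treated wt1 cultures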; conditions: S. cerevisiae wt1 strain (SPY 50644) growth inhibition, active compounds read high
Procedure, shortened: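 The wt1 strain was treated with compounds, and growth was compared with vehicle-treated cultures to give inhibition.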

[14] = NCI Yeast Anticancer Drug Screen. Data for the rad50EPP+ strain (AID 151);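 further: 0% = growth of vehicle-treated control cultures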; conditions: S. cerevisiae rad50 mutant strain, active compounds read high
Procedure, shortened: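 Strain rad50EPP+; compound exposure; % growth inhibition vs vehicle.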

[15] = NCI Yeast Anticancer Drug Screen. Data for the mgt1 strain (AID 153); conditions: S. cerevisiae mgt1 mutant growth inhibition, active compounds read high
Procedure, shortened: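 Read-out: yeast growth inhibition vs vehicle control. Strain mgt1, drawn from a panel altered in DNA damage repair or cell cycle control.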

[16] = NCI Yeast Anticancer Drug Screen. Data for the rad50 strain (AID 155);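 further: 0% = growth of vehicle-only cultures of the same strain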; conditions: S. cerevisiae rad50 strain growth inhibition, active compounds read high
Procedure, shortened: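 Cells are treated with compound, grown, and their growth is then scored against vehicle-only cultures of the same repair-deficient yeast strain.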

[17] = at 5.0 µM (retest, dose inferred, filed as 0.5)
[18] = at 50.0 µM (retest, dose inferred, filed as 5.0)

Measured: growth inhibition

CCCCCCCCCCCCCCCCOP(=O)(O)OCC(N)C(=O)O (stereo unspecified)
active: [1]; at 33.0 µM 98% | [1]; [18] 99% | [1]; at 50.0 µM 98.2% | [1]; at 100.0 µM 97% | [2]; at 33.0 µM 98% | [2]; at 100.0 µM 97% | [3]; [18] 99% | [3]; at 50.0 µM 98.8% | [4]; at 33.0 µM 94% | [4]; at 100.0 µM 97% | [5]; [18] 99% | [5]; at 50.0 µM 98% | [6]; at 33.0 µM 98% | [6]; [18] 99% | [6]; at 50.0 µM 98.8% | [6]; at 100.0 µM 98% | [8]; at 33.0 µM 97% | [8]; at 100.0 µM 97% | [9]; at 33.0 µM 98% | [9]; at 100.0 µM 98% | [10]; [18] 99% | [10]; at 50.0 µM 98.2% | [11]; at 33.0 µM 97% | [11]; at 100.0 µM 97%
inactive: [1]; [17] 12% | [1]; at 11.0 µM 50% | [2]; at 1.2 µM 4% | [2]; at 3.7 µM -4% | [2]; at 11.0 µM 59% | [3]; [17] -13% | [4]; at 1.2 µM 6% | [4]; at 3.7 µM -10% | [4]; at 11.0 µM -3% | [5]; [17] 6% | [6]; at 1.2 µM -13% | [6]; at 3.7 µM -29% | [6]; [17] -14% | [6]; at 11.0 µM 34% | [7]; at 1.2 µM -17% | [7]; at 3.7 µM -22% | [7]; at 11.0 µM -22% | [7]; at 33.0 µM -22% | [7]; at 100.0 µM 48% | [8]; at 1.2 µM -23% | [8]; at 3.7 µM -11% | [8]; at 11.0 µM 53% | [9]; at 1.2 µM 14% | [9]; at 3.7 µM 1% | [9]; at 11.0 µM 51% | [10]; [17] -26% | [11]; at 1.2 µM -25% | [11]; at 3.7 µM -11% | [11]; at 11.0 µM 40%

O=C(CC(C(=O)O)N1CCOCC1)c1ccccc1 (stereo unspecified)
inactive: [12]; at 1.2 µM -1% | [12]; at 3.7 µM -2% | [12]; at 11.0 µM 0% | [12]; at 33.0 µM 32% | [13]; at 1.2 µM -1% | [13]; at 3.7 µM -2% | [13]; at 11.0 µM 0% | [13]; at 33.0 µM 12% | [13]; at 100.0 µM 47% | [14]; at 1.2 µM -2% | [14]; at 3.7 µM -1% | [14]; at 11.0 µM 2% | [14]; at 33.0 µM 12% | [14]; at 100.0 µM 43% | [15]; at 1.2 µM -3% | [15]; at 3.7 µM -3% | [15]; at 11.0 µM 1% | [15]; at 33.0 µM 33% | [15]; at 100.0 µM 65% | [16]; at 1.2 µM -3% | [16]; at 3.7 µM 1% | [16]; [17] 13% | [16]; at 11.0 µM 2% | [16]; at 33.0 µM 36% | [16]; [18] 65% | [16]; at 50.0 µM 49% | [1]; at 1.2 µM -6% | [1]; at 3.7 µM -11% | [1]; [17] -2% | [1]; at 11.0 µM 2% | [1]; at 33.0 µM 31% | [1]; [18] 41% | [1]; at 50.0 µM 12.4% | [1]; at 100.0 µM 66% | [2]; at 1.2 µM -3% | [2]; at 3.7 µM -5% | [2]; at 11.0 µM 0% | [2]; at 33.0 µM 3% | [2]; at 100.0 µM 29% | [3]; [17] -6% | [3]; [18] 54% | [3]; at 50.0 µM 3.3% | [4]; at 1.2 µM -4% | [4]; at 3.7 µM -9% | [4]; at 11.0 µM -10% | [4]; at 33.0 µM -2% | [4]; at 100.0 µM 22% | [5]; [18] 17% | [5]; at 50.0 µM -16.2% | [6]; at 1.2 µM -16% | [6]; at 3.7 µM -17% | [6]; at 11.0 µM -8% | [6]; at 33.0 µM 29% | [6]; [18] 60% | [6]; at 50.0 µM 21.3% | [6]; at 100.0 µM 68% | [7]; at 1.2 µM -4% | [7]; at 3.7 µM -3% | [7]; at 11.0 µM 0% | [7]; at 33.0 µM 31% | [8]; at 1.2 µM -3% | [8]; at 3.7 µM -3% | [8]; at 11.0 µM 4% | [8]; at 33.0 µM 37% | [9]; at 1.2 µM 0% | [9]; at 3.7 µM 5% | [9]; at 11.0 µM 19% | [9]; at 33.0 µM 56% | [10]; [17] 10% | [10]; [18] 47% | [10]; at 50.0 µM 47.9% | [11]; at 1.2 µM -1% | [11]; at 3.7 µM 5% | [11]; at 11.0 µM 28%
active: [12]; at 100.0 µM 73% | [16]; at 100.0 µM 77% | [5]; [17] 81% | [6]; [17] 98% | [7]; at 100.0 µM 71% | [8]; at 100.0 µM 77% | [9]; at 100.0 µM 80% | [11]; at 33.0 µM 80% | [11]; at 100.0 µM 91%
